# Test results reported in the supplement of paper PMC3334620.
# Whole data set: some 33,000 sequences, median “E-score (-0.5 to 0.5)” near -0.012, cut for the highest 2% near 0.27. What follows is part of a selection rich in the highest values, with near analogues and random picks from the rest.
# Target: T1, Vhr1 (UniProt P40522)
# T1 sequence: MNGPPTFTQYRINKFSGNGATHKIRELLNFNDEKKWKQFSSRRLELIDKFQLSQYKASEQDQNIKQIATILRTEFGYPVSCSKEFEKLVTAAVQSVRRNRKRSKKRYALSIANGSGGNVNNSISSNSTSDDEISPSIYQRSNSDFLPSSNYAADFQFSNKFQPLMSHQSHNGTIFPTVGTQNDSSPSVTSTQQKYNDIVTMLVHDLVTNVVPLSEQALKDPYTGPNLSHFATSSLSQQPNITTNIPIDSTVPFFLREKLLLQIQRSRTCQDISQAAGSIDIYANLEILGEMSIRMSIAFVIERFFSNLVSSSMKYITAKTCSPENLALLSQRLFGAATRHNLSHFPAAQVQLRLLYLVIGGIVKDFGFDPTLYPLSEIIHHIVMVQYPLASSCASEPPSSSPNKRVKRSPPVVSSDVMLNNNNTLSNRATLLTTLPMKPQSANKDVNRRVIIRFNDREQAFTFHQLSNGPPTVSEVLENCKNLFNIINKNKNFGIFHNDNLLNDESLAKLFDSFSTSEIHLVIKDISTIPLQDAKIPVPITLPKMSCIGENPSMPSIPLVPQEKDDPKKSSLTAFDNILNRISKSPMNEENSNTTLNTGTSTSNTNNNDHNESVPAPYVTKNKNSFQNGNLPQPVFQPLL
# Assay: PBM E-score (8-mer binding enrichment) (E-score (-0.5 to 0.5)); higher = stronger / more preferred TF binding
# Conditions: protein concentration: 200 nM; construct: GST-full length
# Method: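 Universal 'all 10-mer' protein binding microarrays (Agilent AMADID 015681) probed with GST-tagged S. cerevisiae TFs (full-length or DBD) made by in vitro transcription/translation (PURExpress), about 100-200 nM. Bound TF was detected with fluorescent anti-GST. Each ungapped 8-mer (which stands for itself and its reverse complement) is scored by the PBM enrichment score (E-score), a modified Wilcoxon-Mann-Whitney statistic from -0.5 to +0.5, computed with the Universal PBM Analysis Suite. Scale: above 0.35 generally sequence-specific binding.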
row,Sequence,PBM E-score
1,CAGGAGTC,0.373
2,CCTCGGCA,-0.129
3,CCTCCCAA,-0.246
4,GCGAACAC,-0.0481
5,ATATAGAA,0.11
6,AACAGCCG,-0.0956
7,GAAACTTA,-0.0802
8,ATGTCTAG,0.12
9,ACTATGTC,0.091
10,AGGGCCAA,-0.299
11,CGCTGCCA,-0.0656
12,TGCAATAA,-0.0029
13,AGTGCGCA,0.112
14,GGGGCCCA,-0.0152
15,GGCGCGCA,0.121
16,GGTGAGTA,0.282
17,CTTCTTAC,-0.221
18,TAGAGTGA,-0.0169
19,GGTGCTGA,0.042
20,GCATTCCA,-0.177
21,CAGACTCC,-0.0111
22,ACCGGACG,0.283

row,Sequence,PBM E-score
1,TAGTCGCA,0.309
2,CAAGACTC,0.295
3,ACATATCA,0.281
4,AAACCCGC,0.0774
5,CGTAGTAA,-0.095
6,GCGGGCTA,-0.119
7,CGAGTCCG,0.286
8,GCAGTCAA,0.0401
9,AATTGTGG,0.00128
10,GATTGGCA,-0.056
11,GGTCACCA,-0.102
12,AAAGTCAC,0.246
13,GTTCTAAA,-0.164
14,GCCGTCTA,0.00852
15,GCCATGAA,0.0605
16,CATTCAGA,0.0364
17,AGTCATCG,0.44
18,ATGACCCA,0.362
19,AATAAAGC,-0.176
20,AAGAATGG,-0.12
21,GTGAATCA,0.394
22,CATATCAG,-0.0382

row,Sequence,PBM E-score
1,AACATCGG,0.0341
2,GCTTAAAA,-0.0463
3,ACAGCTGG,-0.119
4,AGAGTCCT,-0.17
5,AAAATAAT,0.0747
6,AACCCGTT,-0.0686
7,GTTAATCA,0.296
8,AGATTCAA,-0.133
9,ACTTCGGA,-0.00447
10,CGCAGTCC,0.0797
11,CACTAGAC,0.0875
12,AATGAGTG,0.157
13,CCTCACCA,-0.00516
14,CAAGACTG,-0.0294
15,GCTGAATA,0.00091
16,AATGTTGA,0.043
17,ATCCATCG,0.0134
18,TCGCTGAA,0.0432
19,ACATAACA,0.0352
20,AAATAGTC,0.0418
21,CTCGAGAA,-0.188
22,ACCCAGCT,0.0775

row,Sequence,PBM E-score
1,GCCCCCCA,-0.244
2,ACCCTCCT,-0.116
3,AGTGTTGG,0.107
4,CCAACGCC,-0.203
5,ATACTCAG,0.274
6,AGGCAAGG,-0.292
7,ATCAGTCA,0.306
8,AGATGACA,0.0194
9,CCGCCTTC,0.0298
10,CCCGCCCA,0.301
11,ACCAGCGT,0.0656
12,CACACTCG,0.224
13,CTGTGTAA,0.134
14,AATCACGC,0.354
15,CTGATTGC,0.035
16,CAGTCATA,0.291
17,TCCCACCA,-0.112
18,GAGACACA,0.14
19,AGTTACAT,-0.043
20,CTCGTGAC,0.273
21,ACGAGTAG,0.0242
22,AGTCGCGG,0.351
